PubChem BioAssay (EPA / NIEHS)
Results filed as inconclusive are left out. Active and inactive are the calls of the source. Rule for the calls, unless noted: active = hit-call score of the fitted dose curve at least 0.9, where 1 is the maximum; inconclusive = response in the unintended direction; inactive = score below 0.9.

Columns and labels:
[1] = biological target: human Peroxisome Proliferator-activated Receptor delta (PPARd), PPARD (gene 5467) (UniProt Q03181); assay: ATG_PPARd_TRANS: Attagene TRANS-FACTORIAL HepG2 Assay for human Peroxisome Proliferator-activated Receptor delta (PPARd) (AID 2283002)
Chain of human Peroxisome Proliferator-activated Receptor delta (PPARd), PPARD (gene 5467) (Q03181 whole entry, looked up, the tested form may be a part): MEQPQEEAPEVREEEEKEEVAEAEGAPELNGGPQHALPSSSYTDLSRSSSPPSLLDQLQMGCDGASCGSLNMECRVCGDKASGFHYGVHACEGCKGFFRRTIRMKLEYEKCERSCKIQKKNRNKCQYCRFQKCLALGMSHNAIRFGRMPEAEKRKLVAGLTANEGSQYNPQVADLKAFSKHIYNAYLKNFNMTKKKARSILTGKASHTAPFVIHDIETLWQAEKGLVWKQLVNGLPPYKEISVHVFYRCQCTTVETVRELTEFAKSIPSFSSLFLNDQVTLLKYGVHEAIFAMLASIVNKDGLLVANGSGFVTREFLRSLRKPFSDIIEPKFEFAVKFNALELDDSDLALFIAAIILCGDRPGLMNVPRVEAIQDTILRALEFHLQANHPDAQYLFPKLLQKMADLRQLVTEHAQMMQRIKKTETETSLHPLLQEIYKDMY
In short: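 HepG2 cells transiently transfected with multiplexed GAL4-UAS reporter units and exogenous chimeric NR-Gal4 proteins; 24 h compound exposure. Reporter mRNA measured by RT-PCR, 6-FAM labelling, HpaI digestion and capillary electrophoresis; gain of signal versus DMSO.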

[2] = read-out: Intercellular Adhesion Molecule 1 (ICAM1), ICAM1 (gene 3383); assay: BSK_3C_ICAM1: BioMAP Diversity Plus: 3C Assay for Intercellular Adhesion Molecule 1 (ICAM1) Biomarker Activity (AID 2283003; active = hit-call score of the fitted dose curve at least 0.9, where 1 is the maximum; inactive = score below 0.9); details: primary human endothelial cells (HUVEC); actives raise or lower the signal
In short: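 Chemicals are dosed onto primary human umbilical vein endothelium (3C system). After 24 h, ICAM-1 is measured by ELISA, and responses are fitted bidirectionally relative to DMSO.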

[3] = BSK_3C_Proliferation: Cell Proliferation Assessment in the BioMAP Diversity Plus: 3C Assay (AID 2283006; active = hit-call score of the fitted dose curve at least 0.9, where 1 is the maximum; inactive = score below 0.9;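 for AC50: potency may reflect either rise or fall in cell number versus DMSO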); details: primary human endothelial cells (HUVEC)
In short: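 Cells (human umbilical vein endothelial, sub-confluent) receive test chemical; after 48 h they are fixed in 10% trichloroacetic acid, stained with 0.1% SRB and read at 560 nm. Activity is referenced to DMSO, fitting increases and decreases.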

[4] = biological target: human RAR-related Orphan Receptor beta (RORb), RORB (gene 6096) (UniProt Q92753); assay: ATG_RORb_TRANS: Attagene TRANS-FACTORIAL HepG2 Assay for human RAR-related Orphan Receptor beta (RORb) (AID 2283010)
Chain of human RAR-related Orphan Receptor beta (RORb), RORB (gene 6096) (Q92753 whole entry, looked up, the tested form may be a part): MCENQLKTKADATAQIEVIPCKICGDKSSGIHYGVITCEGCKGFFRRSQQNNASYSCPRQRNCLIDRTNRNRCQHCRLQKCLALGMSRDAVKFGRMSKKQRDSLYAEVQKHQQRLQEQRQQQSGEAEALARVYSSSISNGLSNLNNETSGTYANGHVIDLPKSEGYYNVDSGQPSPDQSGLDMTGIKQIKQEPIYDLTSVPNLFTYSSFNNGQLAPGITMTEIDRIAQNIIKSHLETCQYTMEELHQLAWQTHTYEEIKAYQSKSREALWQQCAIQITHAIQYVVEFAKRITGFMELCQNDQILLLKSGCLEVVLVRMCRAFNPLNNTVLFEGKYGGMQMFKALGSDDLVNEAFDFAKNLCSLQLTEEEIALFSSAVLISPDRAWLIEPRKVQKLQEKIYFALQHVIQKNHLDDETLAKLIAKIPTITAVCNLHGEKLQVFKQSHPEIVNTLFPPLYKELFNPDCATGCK
In short: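 Transfect HepG2 with multiple GAL4-UAS reporter transcription units; dose chemicals for 24 h; isolate RNA, reverse-transcribe and PCR-amplify reporter sequences; label, digest and resolve fragments by capillary electrophoresis; fit increases relative to DMSO.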

[5] = biological target: Peroxisome proliferator-activated receptor gamma (Homo sapiens) (UniProt P37231); assay: ATG_PPARg_TRANS: Attagene TRANS-FACTORIAL HepG2 Assay for human Peroxisome Proliferator-activated Receptor-gamma (PPARg) (AID 2283007)
Chain of Peroxisome proliferator-activated receptor gamma (Homo sapiens) (P37231 whole entry, looked up, the tested form may be a part): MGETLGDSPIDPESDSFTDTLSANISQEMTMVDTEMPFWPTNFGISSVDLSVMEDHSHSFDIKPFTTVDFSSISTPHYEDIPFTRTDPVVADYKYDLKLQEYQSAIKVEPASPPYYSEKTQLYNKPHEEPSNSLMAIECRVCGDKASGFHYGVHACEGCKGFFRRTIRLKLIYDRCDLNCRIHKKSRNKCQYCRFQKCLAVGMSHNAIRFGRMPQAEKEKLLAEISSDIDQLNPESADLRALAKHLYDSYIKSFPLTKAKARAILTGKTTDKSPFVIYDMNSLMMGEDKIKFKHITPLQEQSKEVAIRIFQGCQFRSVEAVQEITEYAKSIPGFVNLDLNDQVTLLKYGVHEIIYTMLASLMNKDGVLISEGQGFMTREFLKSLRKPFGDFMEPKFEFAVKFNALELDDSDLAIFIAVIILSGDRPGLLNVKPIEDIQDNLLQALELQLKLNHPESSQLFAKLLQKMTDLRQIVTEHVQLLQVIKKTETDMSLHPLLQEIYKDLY
In short: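 HepG2 cells transiently transfected with multiplexed GAL4-UAS reporter units and exogenous chimeric NR-Gal4 proteins; reporter mRNA quantified after 24 h compound exposure by RT-PCR, fluorescent labelling, HpaI digestion and capillary electrophoresis; gain-of-signal fitted versus DMSO baseline.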

[6] = biological target: Nuclear receptor subfamily 1 group I member 2 (Homo sapiens) (UniProt O75469); assay: ATG_PXR_TRANS: Attagene TRANS-FACTORIAL HepG2 Assay for human Pregnane X Receptor (PXR) (AID 2283008)
Chain of Nuclear receptor subfamily 1 group I member 2 (Homo sapiens) (O75469 whole entry, looked up, the tested form may be a part): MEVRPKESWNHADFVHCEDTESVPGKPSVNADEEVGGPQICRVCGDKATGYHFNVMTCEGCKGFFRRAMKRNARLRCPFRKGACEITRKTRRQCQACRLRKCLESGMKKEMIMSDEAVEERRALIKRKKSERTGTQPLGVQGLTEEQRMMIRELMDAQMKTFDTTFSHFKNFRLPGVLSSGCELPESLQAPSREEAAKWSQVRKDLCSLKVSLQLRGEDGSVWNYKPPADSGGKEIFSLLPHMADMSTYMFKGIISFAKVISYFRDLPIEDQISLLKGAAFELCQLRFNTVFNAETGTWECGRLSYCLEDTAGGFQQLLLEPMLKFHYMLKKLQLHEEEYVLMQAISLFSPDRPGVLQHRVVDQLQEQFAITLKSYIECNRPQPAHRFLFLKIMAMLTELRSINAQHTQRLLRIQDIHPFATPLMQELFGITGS
In short: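 Transactivation by exogenous PXR–GAL4 fusion measured as reporter transcript induction after 24 h compound treatment of transfected human HepG2 cells. Read-out via RT-PCR and capillary electrophoresis of labelled fragments, fitted upward relative to DMSO.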

[7] = biological target: human RAR-related Orphan Receptor gamma (RORg), RORC (gene 6097) (UniProt P51449); assay: ATG_RORg_TRANS: Attagene TRANS-FACTORIAL HepG2 Assay for human RAR-related Orphan Receptor gamma (RORg) (AID 2283011)
Chain of human RAR-related Orphan Receptor gamma (RORg), RORC (gene 6097) (P51449 whole entry, looked up, the tested form may be a part): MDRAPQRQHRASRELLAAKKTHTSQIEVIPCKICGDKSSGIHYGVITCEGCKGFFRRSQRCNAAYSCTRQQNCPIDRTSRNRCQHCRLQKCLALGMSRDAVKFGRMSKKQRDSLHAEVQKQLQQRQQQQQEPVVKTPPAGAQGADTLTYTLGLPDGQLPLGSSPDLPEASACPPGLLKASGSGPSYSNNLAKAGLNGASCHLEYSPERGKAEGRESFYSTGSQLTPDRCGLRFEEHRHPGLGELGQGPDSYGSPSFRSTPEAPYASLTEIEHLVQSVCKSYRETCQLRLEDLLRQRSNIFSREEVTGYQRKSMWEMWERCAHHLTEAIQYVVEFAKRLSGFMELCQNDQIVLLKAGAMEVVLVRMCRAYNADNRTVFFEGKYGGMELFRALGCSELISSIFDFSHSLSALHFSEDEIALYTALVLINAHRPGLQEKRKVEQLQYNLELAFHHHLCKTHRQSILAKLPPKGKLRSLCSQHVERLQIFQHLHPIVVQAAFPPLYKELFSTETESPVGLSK
In short: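 First, HepG2 liver cells were transfected with GAL4-UAS-driven reporter constructs and the RORg-Gal4 fusion. Next, they were treated with chemical for 24 h. Finally, reporter mRNA was quantified by RT-PCR and capillary electrophoresis, with upward activity fitted against DMSO.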

[8] = biological target: human Retinoic Acid Receptor gamma (RARg), RARG (gene 5916) (UniProt P13631); assay: ATG_RARg_TRANS: Attagene TRANS-FACTORIAL HepG2 Assay for human Retinoic Acid Receptor gamma (RARg) (AID 2283009)
Chain of human Retinoic Acid Receptor gamma (RARg), RARG (gene 5916) (P13631 whole entry, looked up, the tested form may be a part): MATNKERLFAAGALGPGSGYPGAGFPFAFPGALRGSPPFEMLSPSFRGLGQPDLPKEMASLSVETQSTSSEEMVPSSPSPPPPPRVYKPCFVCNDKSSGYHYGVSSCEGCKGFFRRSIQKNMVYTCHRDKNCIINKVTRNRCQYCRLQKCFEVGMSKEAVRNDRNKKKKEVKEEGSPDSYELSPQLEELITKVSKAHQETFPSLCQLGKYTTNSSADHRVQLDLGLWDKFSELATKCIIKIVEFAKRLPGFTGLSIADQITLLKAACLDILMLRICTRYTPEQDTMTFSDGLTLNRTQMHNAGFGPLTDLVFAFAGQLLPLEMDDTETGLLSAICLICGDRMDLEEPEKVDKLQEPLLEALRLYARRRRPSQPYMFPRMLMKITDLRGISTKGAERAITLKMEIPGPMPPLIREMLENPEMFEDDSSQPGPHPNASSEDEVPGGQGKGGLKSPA
In short: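 TRANS format measured activity of exogenous NR-GAL4 fusion (RARg) in transfected HepG2 liver cells after 24 h dosing. Induced reporter RNA was detected by RT-PCR/capillary electrophoresis fluorescence, analysed in the positive direction against DMSO.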

[9] = biological target: Retinoic acid receptor alpha (Homo sapiens) (UniProt P10276); assay: ATG_RARa_TRANS: Attagene TRANS-FACTORIAL HepG2 Assay for human Retinoic Acid Receptor alpha (RARa) (AID 2283005)
Chain of Retinoic acid receptor alpha (Homo sapiens) (P10276 whole entry, looked up, the tested form may be a part): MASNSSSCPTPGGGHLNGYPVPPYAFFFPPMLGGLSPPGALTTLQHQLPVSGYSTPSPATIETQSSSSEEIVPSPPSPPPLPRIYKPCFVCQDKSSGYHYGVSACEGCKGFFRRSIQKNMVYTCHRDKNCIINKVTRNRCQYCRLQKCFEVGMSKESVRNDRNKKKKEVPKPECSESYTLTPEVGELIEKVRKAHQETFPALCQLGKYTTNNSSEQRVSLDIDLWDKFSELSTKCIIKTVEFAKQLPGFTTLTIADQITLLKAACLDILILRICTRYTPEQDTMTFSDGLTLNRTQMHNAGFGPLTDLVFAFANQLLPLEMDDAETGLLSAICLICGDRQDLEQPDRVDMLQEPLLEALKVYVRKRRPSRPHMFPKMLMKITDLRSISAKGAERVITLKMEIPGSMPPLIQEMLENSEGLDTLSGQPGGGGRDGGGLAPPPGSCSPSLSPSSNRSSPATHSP
In short: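 HepG2 cells transiently transfected with multiple reporter units expressing chimeric RARα-GAL4 fusion, with GAL4-UAS-driven reporters. After 24 h compound exposure, reporter mRNA induction quantified by RT-PCR and capillary electrophoresis with fluorescent labeling; gain-of-signal fitted relative to DMSO control.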

[10] = biological target: human Retinoic Acid Receptor beta (RARb), RARB (gene 5915) (UniProt P10826); assay: ATG_RARb_TRANS: Attagene TRANS-FACTORIAL HepG2 Assay for human Retinoic Acid Receptor beta (AID 2283004)
Chain of human Retinoic Acid Receptor beta (RARb), RARB (gene 5915) (P10826 whole entry, looked up): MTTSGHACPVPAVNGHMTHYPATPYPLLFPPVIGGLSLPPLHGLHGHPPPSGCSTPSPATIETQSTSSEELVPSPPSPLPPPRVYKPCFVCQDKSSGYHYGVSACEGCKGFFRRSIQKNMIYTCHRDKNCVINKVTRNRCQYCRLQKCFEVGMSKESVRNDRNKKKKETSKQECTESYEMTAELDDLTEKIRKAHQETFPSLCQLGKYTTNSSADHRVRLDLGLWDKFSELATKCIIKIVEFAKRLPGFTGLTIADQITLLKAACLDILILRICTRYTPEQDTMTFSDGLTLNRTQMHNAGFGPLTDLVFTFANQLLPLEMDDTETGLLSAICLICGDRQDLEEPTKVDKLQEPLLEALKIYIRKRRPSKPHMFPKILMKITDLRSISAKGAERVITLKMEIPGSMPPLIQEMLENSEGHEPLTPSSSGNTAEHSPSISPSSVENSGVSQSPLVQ
In short: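 Transient transfection of HepG2 with multiple reporter units → chemical dosing, 24 h → total RNA isolation → RT with oligo(dT) → reporter-specific PCR, 6-FAM primer extension, HpaI digest → capillary electrophoresis. Positive direction vs DMSO control.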

Measured: AC50

O=C(O)c1[nH]n(-c2ccc(S(=O)(=O)O)cc2)c(=O)c1N=Nc1ccc(S(=O)(=O)O)cc1
inactive: [1] | [2] | [3] | [4]

CN(C)CCCN(C)CCCN(C)C
inactive: [2] | [3] | [5] | [6]

CC(=O)[C@@]1(O)CC[C@H]2[C@@H]3CCC4=CC(=O)CC[C@]4(C)[C@H]3CC[C@@]21C
inactive: [1] | [2] | [3] | [6] | [7]

C/C=C/c1ccc(OC)cc1
inactive: [1] | [2] | [3] | [6]

O=C(O)CN(CC(=O)O)CC(=O)O
inactive: [1] | [2] | [3] | [8] | [7]

Cc1cc(Cc2ccc(N)c(C)c2)ccc1N
inactive: [2] | [9] | [3] | [6] | [7]

CCCCC(CC)COP(=O)(OCC(CC)CCCC)OCC(CC)CCCC (stereo not given)
active: [3] 20.6 µM | [6] 0.227 µM
inactive: [1] | [2] | [4]

CCc1cc(C2=C(C(=O)O)N(c3ccccc3C(F)(F)F)S(=O)(=O)c3ccccc32)cc2c1OCO2
inactive: [1] | [2] | [7]
active: [3] 16.6 µM | [6] 1.42 µM

OCC(O)CO
inactive: [2] | [3]

Cc1ccc(-c2cc(C(F)(F)F)nn2-c2ccc(S(N)(=O)=O)cc2)cc1
active: [2] 36.8 µM | [3] 20 µM
inactive: [10] | [9] | [5] | [6] | [8]

Cc1cc(SC2=C(O)C[C@@](CCc3ccc(N)cc3)(C(C)C)OC2=O)c(C(C)(C)C)cc1CO
inactive: [1] | [2] | [3] | [4] | [7]
active: [6] 1.65 µM

CC(C)OC(=O)C(C)(C)Oc1ccc(C(=O)c2ccc(Cl)cc2)cc1
active: [3] 15.8 µM | [6] 5.53 µM
inactive: [1] | [2] | [7]

CCOCCOCCO
inactive: [2] | [3] | [5]

Nc1nc(Cl)nc2c1ncn2[C@H]1C[C@H](O)[C@@H](CO)O1
inactive: [1] | [2] | [6]
active: [3] 0.147 µM

COC(=O)CCCC(=O)OC
inactive: [1] | [2] | [3] | [4]

O=C(O)CC(O)(CC(=O)O)C(=O)O
inactive: [2] | [3]

Nc1nc(=S)c2[nH]cnc2[nH]1
not listed: [1] | [6]
inactive: all other assays above

O=[Si]=O
not listed: [1] | [7]
inactive: all other assays above

CC(C)NCC(O)c1ccc(O)c(O)c1 (stereo not given)
inactive: [1] | [2] | [3] | [7]

CN(C)CCCN1c2ccccc2Sc2ccc(Cl)cc21
active: [3] 25 µM
inactive: [1] | [6]

O=C1O[C@H]([C@H](O)CO)C(O)=C1O
inactive: [2] | [3] | [4] | [7]

CS(=O)(=O)c1ccc([C@@H](C[C@H]2CCC(=O)C2)C(=O)Nc2cnccn2)cc1Cl
inactive: [2] | [3] | [5] | [6] | [4] | [7]

CC(N)=O
inactive: [2] | [3] | [5] | [7]

Cc1cn([C@H]2C=C[C@@H](CO)O2)c(=O)[nH]c1=O
inactive: [2] | [3] | [5] | [7]

C=CCc1ccc(OC)c(OC)c1
inactive: [2] | [3] | [5] | [7]
active: [6] 28.8 µM

C#CC(O)C(CC)CCCC (stereo not given)
active: [5] 59.2 µM | [6] 25.5 µM
inactive: [2] | [3] | [4]

Cn1cnc2c1c(=O)[nH]c(=O)n2C
inactive: [2] | [3] | [5] | [6] | [8] | [7]

Cc1ccc(C(C)(C)C)c(O)c1
active: [2] 31.1 µM | [6] 47.2 µM
inactive: [3] | [5]

CCCC(=O)O
inactive: [2] | [3] | [6] | [8] | [7]

CC1=C(C)S(=O)(=O)CCS1(=O)=O
active: [5] 77.8 µM
inactive: [2] | [3] | [6] | [7]

NCCOCCOCCN
inactive: [2] | [3] | [5] | [6] | [7]

c1ccc2occc2c1
inactive: [2] | [3] | [7]

OCC(CO)n1cnc(-c2ccc(F)cc2)c1-c1ccnc(Oc2ccccc2)n1
inactive: [2] | [3] | [5] | [4]
active: [6] 6.83 µM

CCCCCCCCCCCCCCOS(=O)(=O)O
inactive: [2] | [4]
active: [3] 30.1 µM | [5] 11.1 µM

O=C1NC(=O)C(c2ccccc2)(c2ccccc2)N1
inactive: [2] | [3] | [5] | [6]

O=C1c2c(O)cccc2Cc2cccc(O)c21
active: [3] 15 µM
inactive: [2] | [4]

CSc1ccc(Oc2ccc(S(N)(=O)=O)cc2CN(C)C)cc1C
active: [3] 20 µM | [6] 2.31 µM
inactive: [2] | [5] | [7]

Cc1occc(=O)c1O
inactive: [2] | [3] | [5] | [4]

CCCCC(CC)COC(=O)CCCCCCCC(=O)OCC(CC)CCCC (stereo not given)
inactive: [2] | [3] | [6]

CCCC[C@H]1CN(CC2CCOCC2)C(=O)OC12CCN(C1(C)CCN(C(=O)c3c(C)ncnc3C)CC1)CC2
inactive: [2] | [3] | [6] | [4]

S=c1[nH]c2ccccc2s1
inactive: [2] | [3] | [7]
active: [5] 9.31 µM | [6] 31.5 µM

CCCCCCCC(=O)OC
inactive: [2] | [3] | [6]

O=C(NS(=O)(=O)/C=C/c1cccs1)c1ccc(F)cc1Br
active: [3] 2.87 µM | [5] 21.6 µM | [6] 11.4 µM
inactive: [2] | [4] | [7]

CC(C)(C)c1ccccc1
inactive: [2] | [3] | [4]

CCCCc1nc2cccnc2n1Cc1ccc(-c2ccccc2-c2nnn[nH]2)cc1
active: [5] 4.39 µM | [6] 27.4 µM
inactive: [2] | [3] | [4]

CCCCC(CC)CO (stereo not given)
inactive: [2] | [3] | [6] | [7]

C/C=C/C=C/C(=O)O
inactive: [2] | [3] | [5] | [6] | [4] | [7]

CC(=O)CC(c1ccccc1)c1c(O)c2ccccc2oc1=O (stereo not given)
inactive: [2] | [3] | [6] | [4] | [7]

COC(=O)CCC(=O)OC
inactive: [2] | [3] | [6]
